# SENP6 inh: SENP6 protease inhibition. hit rate 1.8% among 330,000. inhibition, % at 10 µM. Recombinant SENP6 catalytic domain, aminoluciferin luminescence. Q9GZR1;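 active = inhibition above about 50% at the single tested dose, limit read from the data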;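 note: plate controls were DMSO wells with enzyme for no effect and DMSO wells lacking enzyme for full effect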
# Target sequence (Q9GZR1 628-1112 limits assumed): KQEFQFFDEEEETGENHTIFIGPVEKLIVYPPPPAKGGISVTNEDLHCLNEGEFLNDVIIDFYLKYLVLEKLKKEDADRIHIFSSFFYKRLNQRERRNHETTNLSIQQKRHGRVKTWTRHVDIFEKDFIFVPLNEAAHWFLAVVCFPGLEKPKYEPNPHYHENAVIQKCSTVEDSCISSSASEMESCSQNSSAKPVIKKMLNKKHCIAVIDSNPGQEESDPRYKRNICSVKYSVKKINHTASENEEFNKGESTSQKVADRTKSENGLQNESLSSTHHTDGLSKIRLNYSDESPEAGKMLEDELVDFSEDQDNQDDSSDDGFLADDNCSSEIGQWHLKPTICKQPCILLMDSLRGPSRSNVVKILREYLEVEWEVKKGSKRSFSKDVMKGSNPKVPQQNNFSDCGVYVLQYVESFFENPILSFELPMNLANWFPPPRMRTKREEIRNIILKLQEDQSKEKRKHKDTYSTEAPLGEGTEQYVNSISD
# TRAIL sens C8: caspase-8 TRAIL sensitization; NB7+C8 cells + TRAIL, ATPlite viability luminescence; inhibition (viability loss, TRAIL sensitization), % at 10 µM; AID 624354; hit rate 1% among 360,000;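 active = compounds causing at least 50% loss of cell viability in the single-dose screen, relative to plate controls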
# SENP8 block-1: SENP8 protease inhibition; Q96LD8; purified SENP8, Z-RLRGG-aminoluciferin cleavage, luminescence; inhibition, % at 10 µM; hit rate 1.2% among 330,000; in the data active = inhibition above about 50%
# SENP7 block: blocks the human protease SENP7 | inhibition, % at 5 µM | recombinant SENP7, Z-RLRGG-aminoluciferin luminescence, 40 min | hit rate 1.5% among 330,000 | Q9BQF6;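 active = inhibition above about 50% at the single test dose, limit read from the data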;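 note: plate controls were DMSO with enzyme for no effect and no enzyme buffer wells for full effect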
# PPC-1+TRAIL kill: PPC-1 cancer cell killing with TRAIL present; PPC-1 cells + TRAIL, ATPLite viability luminescence; cell killing (% activity), % at 4 µM or 5 µM; hit rate 0.41% among 220,000;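 active = cell killing above 50% in the first pass at 4 µM, then a duplicate retest at 5 µM averaging 50% or more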;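 note: plate controls were cells with TRAIL plus DMSO for no effect and medium-only wells lacking cells for full effect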
# SENP8 block-2: blocks human SENP8 cleavage of Nedd8 substrate | inhibition, % at 20 µM | hit rate 0.64% among 360,000 | recombinant SENP8, Nedd8 substrate fluorescence | Q96LD8; in the data active = inhibition mostly above about 40%, no sharp cut-off; inactive = mostly below about 27%
# SENP8 conf: human SENP8 inhibition, confirmed. shares compounds with SENP7 block. Recombinant SENP8, Z-RLRGG-aminoluciferin luminescence, 60 min. inhibition, % at 12.5 µM. hit rate 40% among 6,200;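 active = mean inhibition across replicates above about 50%, limit read from the data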
# SENP6 confirm: human SENP6 inhibition, confirmed. hit rate 58% among 6,200. recombinant SENP6, Z-RLRGG-aminoluciferin luminescence. inhibition, % at 12.5 µM. shares compounds with SENP7 block
# SENP7 conf: confirmation of human SENP7 protease inhibitors; shares compounds with SENP7 block; hit rate 69% among 6,200; recombinant SENP7, Z-RLRGG-aminoluciferin luminescence, 40 min; inhibition, % at 12.5 µM
# Casp3 select: inhibits human caspase-3 in SENP selectivity test; shares compounds with SENP7 block; purified caspase-3, Z-DEVD-aminoluciferin luminescence, 60 min; inhibition, % at 12.5 µM; hit rate 60% among 6,200; AID 488918;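 active = mean inhibition above about 50%, limit read from the data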;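 note: plate controls were enzyme with DMSO for no effect and wells without caspase-3 for full effect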
# SENP luc ctr: counter-screen for SENP inhibitors: luminescence interference | shares compounds with SENP7 block | Pre-incubated SENP8/Z-RLRGG-aminoluciferin, luciferase luminescence interference | inhibition, % at 12.5 µM | hit rate 39% among 6,200 | AID 488919;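 active = mean inhibition above about 50% when retested at one dose, limit read from the data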;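 note: plate controls were DMSO wells with completed reaction for no effect and substrate without enzyme for full effect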
# Starred values were filed as active, the others as inactive; x = no result given. A selection: hits, their analogues and other compounds. The true share with any hit is near 3%.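 Rule for the calls, unless noted: active = mean inhibition above about 50% in the one-dose retest (limit read from the data); inactive = the rest.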
SMILES,SENP6 inh,TRAIL sens C8,SENP8 block-1,SENP7 block,PPC-1+TRAIL kill,SENP8 block-2,SENP8 conf,SENP6 confirm,SENP7 conf,Casp3 select,SENP luc ctr
Cc1ccc(C(=O)O/N=C2\CCCc3ccccc32)cc1,97*,32,90*,97*,19,12,72*,98*,103*,85*,12
CCC(=O)Nc1ccc(NC(=O)c2ccc3c(c2)OCO3)cc1,30,7,4,15,14,18,x,x,x,x,x
O=C(C=Cc1ccccc1)CC(c1ccccc1)N1CCOCC1 (stereo unspecified),x,16,x,x,x,8,x,x,x,x,x
Cc1c(N(C)C(=O)COc2ccc3ccccc3c2)c(=O)n(-c2ccccc2)n1C,1,-8,-6,4,x,13,x,x,x,x,x
C=COC(=O)CSc1nc(-c2cccs2)ccc1C#N,57*,6,49,7,-12,-310,-5,70*,28,42,-5
O=S1(=O)CC(N2CCN(CC3CC3)CC2)CN1CCc1ccccc1 (stereo unspecified),x,-12,x,x,x,10,x,x,x,x,x
C/C(=N/NC(=O)c1cccs1)c1cccs1,33,17,15,62*,28,-12,25,25,70*,63*,32
CC1=NN(C(N)=S)C(=O)C1N=Nc1ccc(S(N)(=O)=O)cc1 (stereo unspecified),51*,0,12,28,x,24,23,22,70*,74*,57*
CCOc1ccc(NC(=O)CN(C)C(=O)c2ccc3c(c2)S(=O)(=O)N=C2CCCCCN23)cc1OCC,x,-3,x,x,x,4,x,x,x,x,x
O=C(O)CCC(=O)N1CN2CN(C(=O)CCC(=O)O)CC([N+](=O)[O-])(C2)C1,-15,-21,-2,3,2,19,x,x,x,x,x
CN(C(=O)CSc1nc(-c2cccs2)nc2ccccc12)C1CCS(=O)(=O)C1 (stereo unspecified),0,-4,-7,5,x,-261,x,x,x,x,x
Cc1ccc(N=Nc2ccc(O)cc2)c(Br)c1,64*,36,56*,20,x,16,74*,73*,86*,23,69*
O=C1N/C(=C\c2nc3ccccc3s2)c2ccccc21,92*,x,84*,98*,40,x,33,42,34,37,6
Cc1cccc(/C=N/NC(=O)c2cccc([N+](=O)[O-])c2)n1,-2,4,2,-11,-3,15,x,x,x,x,x
O=C(Cc1nc2ccccc2s1)c1ccc(O)cc1O,15,x,11,-5,4,x,x,x,x,x,x
O=C1NC(=S)S/C1=C/c1ccc(OC(=O)c2ccco2)cc1,76*,36,46,29,x,27,21,32,9,26,10
Cc1ccc(-c2nc3cc(NC(=O)C(C)C)ccc3o2)cc1,76*,46,35,84*,36,-491,1,6,7,13,10
CC(=O)c1ccc(N=Nc2ccc(C)cc2)cc1,85*,47,82*,87*,44,22,61*,62*,79*,68*,48
COc1ccc(-c2ccc(NC(=O)c3ccco3)cc2)nn1,91*,83*,90*,94*,x,-38,90*,90*,99*,96*,68*
O=C(c1ccc2c3n(nc2c1)-c1ccc(Cl)cc1CO3)N1CCCCC1,87*,15,86*,84*,38,-30,84*,94*,100*,94*,14
COc1ccc(OC)c(N(CC(=O)N2CCCC2)S(C)(=O)=O)c1,-15,6,-4,-9,x,4,x,x,x,x,x
CCN(C(=O)COC(=O)c1cccnc1Nc1cccc(C(F)(F)F)c1)C1CCS(=O)(=O)C1 (stereo unspecified),63*,8,50,72*,16,-42,66*,64*,86*,50,64*
COc1cc(CNC[C@H]2O[C@@H](n3cnc(C(N)=O)n3)[C@H](O)[C@@H]2O)ccc1OCc1cccc(Cl)c1,x,-6,x,x,x,16,x,x,x,x,x
O=C(O)c1ccccc1NSc1ccccc1[N+](=O)[O-],-17,-10,-8,-7,4,6,x,x,x,x,x
Cc1c(C)c2ccc(OCc3ccc(C(=O)O)o3)c(C)c2oc1=O,77*,0,65*,50*,-6,-299,9,66*,79*,16,57*
SMILES,SENP6 inh,TRAIL sens C8,SENP8 block-1,SENP7 block,PPC-1+TRAIL kill,SENP8 block-2,SENP8 conf,SENP6 confirm,SENP7 conf,Casp3 select,SENP luc ctr
CC1CCCC(C)N1C(=O)COC(=O)CNC(=O)c1sc2ccccc2c1Cl (stereo unspecified),-3,-7,8,7,x,8,x,x,x,x,x
Cc1ccc(C(=O)Nc2ccc(N3CCCCC3)cc2)cc1,-7,47,-19,-9,x,12,x,x,x,x,x
CCOc1ccc(-c2cc(N3C(=O)Nc4ccccc4N3O)on2)cc1,54*,56*,18,39,7,3,44,42,79*,77*,67*
O=c1c(-c2ccccc2)c[nH]n1-c1cccc([N+](=O)[O-])c1,79*,15,76*,68*,12,8,73*,72*,94*,90*,74*
Cc1ccsc1/C=N\NC(=O)c1ccc2c(c1)OCO2,49,48,14,50*,29,11,37,34,72*,74*,-1
O=C(Nc1ccc(Cl)cn1)c1ccc2c(Cl)c3c(nc2c1)CCC3,2,57*,1,71*,47,-3,-20,-18,11,27,3
CC1c2cc3c(cc2CCN1C(=O)c1cccc(Cl)c1)OCCCO3 (stereo unspecified),-14,23,-16,4,x,-4,x,x,x,x,x
O=C(O)c1cccc(Nc2nc(N3CCOCC3)nc(N3CCOCC3)n2)c1,2,-5,2,0,4,16,x,x,x,x,x
O=C(Nc1cccc(C(=O)O)c1)Nc1ccccc1Cl,95*,21,93*,97*,13,-3,98*,98*,103*,96*,75*
Cc1cc(=O)[nH]c(SCC(=O)c2ccccc2)c1C#N,74*,-4,60*,26,17,26,72*,74*,94*,82*,79*
CCNC(=O)C1(C)CCN(C(=O)c2ccccc2OC)C1 (stereo unspecified),x,1,x,x,x,22,x,x,x,x,x
Cc1ccc(NC(=O)CSC(C)c2nc3ccccc3c(=O)[nH]2)cc1 (stereo unspecified),-5,0,2,-9,x,1,x,x,x,x,x
Cc1ccccc1NS(=O)(=O)c1cccc2nonc12,-13,-14,2,7,x,10,x,x,x,x,x

# Assay outcomes deposited in PubChem by Sanford-Burnham Center for Chemical Genomics.
